MOR-DOR ag: agonists of human mu-delta opioid receptor heterodimerization | P35372+P41143 | cells, OPRM1-OPRD1 heterodimerization, luminescence | activation, % at 9.3 µM | actives 0.3% (n = 340,000);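 also: 0% = vehicle-treated cells and 100% = reference agonist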
HTR5A ag ctr: activates human HTR5A in OPRM1-OPRD1 agonist counter-screen | activation, % at 9.3 µM | actives 0.61% (n = 340,000) | P47898 | HTR5A agonist assay, luminescence, cell-based; in the data active = activation mostly above about 9.5%, no sharp cut-off; inactive = mostly below about 7.6%;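 also: 0% = cells with vehicle only and 100% = reference agonist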
MOR-DOR inv ag: inverse agonists of human mu-delta opioid receptor heterodimerization; cell-based MOR-DOR heterodimer luminescence, inverse agonism; actives 0.21% (n = 340,000); AID 504357; inhibition, % at 9.3 µM; in the data active = inhibition above about 22%, passing the limit was not always enough;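 also: 0% = cells with DMSO and 100% = wells without cells with DMSO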
HTR2A ag: activates the mouse 5-HT2A serotonin receptor; P35363; CHO-K1 mHTR2A beta-arrestin complementation, luminescence; percent of 30 µM serotonin response; activation, % at 7.6 µM; actives 0.66% (n = 360,000); AID 624169;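 active = activation above a run cutoff, the mean activation of all tested compounds plus 3 SD, cut at about 14% in these data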;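 also: 0% = plate median of compound wells and 100% = 30 µM serotonin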
Target sequence (P35363 whole entry, looked up): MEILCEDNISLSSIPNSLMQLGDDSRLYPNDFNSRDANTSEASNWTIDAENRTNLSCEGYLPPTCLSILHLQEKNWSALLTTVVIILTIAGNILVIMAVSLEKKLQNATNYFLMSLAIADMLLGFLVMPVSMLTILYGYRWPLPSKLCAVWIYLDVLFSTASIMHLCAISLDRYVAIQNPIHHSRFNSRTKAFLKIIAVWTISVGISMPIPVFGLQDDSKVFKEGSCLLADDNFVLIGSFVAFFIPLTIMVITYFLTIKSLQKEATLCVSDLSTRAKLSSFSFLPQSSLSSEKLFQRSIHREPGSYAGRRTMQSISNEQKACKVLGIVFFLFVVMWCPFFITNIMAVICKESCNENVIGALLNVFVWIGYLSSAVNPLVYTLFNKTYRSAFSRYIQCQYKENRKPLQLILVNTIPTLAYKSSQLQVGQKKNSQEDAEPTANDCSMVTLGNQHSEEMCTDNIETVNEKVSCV
sPLA2-III inh: Inhibits HGIII-sPLA2 liposome hydrolysis, primary screen; inhibition, % at 12.2 µM; actives 0.56% (n = 370,000); AID 743126; Q9NZ20; QFRET BODIPY PC-A2 liposome hydrolysis, fluorescence;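 active = inhibition above mean plus 3 SD of compounds lying within the high and low control bounds, cut at about 19% in these data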;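 also: 0% = median of test compound wells and 100% = no enzyme DMSO wells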
HTR5A inv ag: counter-screen for OPRM1-OPRD1 inverse agonists: human HTR5A inverse agonism; P47898; HTR5A cell line, luminescence; inhibition, % at 9.3 µM; actives 0.083% (n = 340,000); AID 504634; in the data active = inhibition mostly above about 23%, no sharp cut-off; inactive = mostly below about 18%;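 also: 0% = cells with DMSO and 100% = no-cell wells with DMSO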
MOR-DOR ag conf: OPRM1-OPRD1 heterodimer agonism, confirmation; shares compounds with MOR-DOR ag; cells, MOR-DOR heterodimerization, luminescence complementation; activation, % at 9.3 µM; actives 45% (n = 830);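 also: 0% = vehicle-treated cells and 100% = reference agonist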
HTR5A ag ctr2: activates human HTR5A in OPRM1-OPRD1 agonist counter-screen | shares compounds with MOR-DOR ag | HTR5A agonist counterscreen, cell luminescence | activation, % at 9.3 µM | actives 8% (n = 830) | AID 504905; in the data active = activation above about 17%;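 also: 0% = vehicle-treated cells and 100% = reference agonist response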
Numbers without * were called inactive; i = inactive; / = no result given. Sampled rows, rich in hits. Any-hit rate of the full collection: about 2.2%. Rule as the data show it, unless noted: active = activation above about 18%; inactive = the rest.

SMILES | MOR-DOR ag | HTR5A ag ctr | MOR-DOR inv ag | HTR2A ag | sPLA2-III inh | HTR5A inv ag | MOR-DOR ag conf | HTR5A ag ctr2
Cc1cccc(OCC(C)CN2CCC(C(O)(c3ccccc3)c3ccccc3)CC2)c1 (stereo unspecified) | / | / | / | / | -15 | / | / | /
C(=N\Nc1nc(Nc2ccccc2)nc(Nc2ccccc2)n1)/c1ccncc1 | 20* | -1 | -113 | -2 | 7 | 4 | -2 | -2
C=CCN1[C@@H](Cc2ccccc2)COc2cccc(N3CCCC3)c2S1(=O)=O | / | / | / | / | 16 | / | / | /
C[C@@H](C[C@@H](O)[C@H](O)C(C)(C)O)[C@@H]1CC[C@]2(C)C3=CC[C@H]4C(C)(C)C(=O)CC[C@]4(C)[C@H]3CC[C@@]12C | 19* | -3 | -112 | 3 | -7 | 8 | 7 | 0
CC1(C)C=Cc2ccc(O)c(C(=O)/C=C/c3ccccc3)c2O1 | / | / | / | / | 4 | / | / | /
O=C(N/N=C/c1cccnc1)c1ccccc1OCc1ccc(Br)cc1 | 24* | -3 | -126 | -8 | -11 | 8 | 14 | 5
COc1ccc(/C=N/Nc2cc(C)nc3ccc(Br)cc23)cc1 | 21* | 5 | -108 | -7 | -9 | -17 | 2 | -4
CCc1ccc(OCC(=O)Nc2ccc(S(=O)(=O)N3CCCC3)cc2)c(Br)c1 | 19* | -3 | -104 | -2 | -5 | -13 | 1 | -5
CCC1CCCCN1CCN1C(=O)C2C(C(=O)Nc3ccc(OC)cc3)C3C=CC2(O3)C1C(=O)NC1CCCCC1 (stereo unspecified) | 34* | 2 | -180 | 3 | 6 | -4 | 2 | -19
Cc1cc(C)c(-c2cc(C(=O)Nc3cc(C)ccc3C)[nH]n2)c(O)c1 | 20* | 4 | -95 | 0 | -7 | -15 | 10 | 0
O=C(CCCCCN1C(=O)C2C3C=CC(C3)C2C1=O)Nc1ccc2ncccc2c1 (stereo unspecified) | / | / | / | / | 5 | / | / | /
COC(=O)C1CN(Cc2ccc(C)cc2)CCS(=O)(=O)N1Cc1cn(Cc2ccc(Cl)cc2)nn1 (stereo unspecified) | / | / | / | / | -14 | / | / | /
CCc1ccc(C(=O)c2cnc3ccc(OC)cc3c2N2CCN(CC)CC2)cc1 | 111* | -3 | i | -5 | -6 | 7 | -1 | -1
OC(CNCC(c1ccc(Cl)cc1Cl)c1c[nH]c2ccccc12)c1ccccc1 (stereo unspecified) | 55* | 15* | -271 | 0 | -36 | -42 | 0 | 1
O=C(Nc1cc(Cl)cc(Cl)c1)c1ccc(Cn2c(=O)[nH]c3ccsc3c2=O)cc1 | 25* | -3 | -134 | -4 | / | -11 | 0 | 0
CC(C)N(Cc1ccccc1)C(=O)CN1c2cccc3cccc(c23)S1(=O)=O | 19* | 2 | -94 | 2 | -8 | -6 | 1 | 2
Cc1nc(SCC(=O)Nc2nccs2)c(C#N)c(C)c1C | -5 | 4 | 21 | -1 | 4 | -7 | / | /
CC(=O)c1ccc(S(=O)(=O)NCc2ccc(C(=O)NCC(c3ccccc3)N(C)C)cc2)cc1 (stereo unspecified) | 55* | 4 | -292 | -6 | -21 | -11 | 49* | -4
Cc1ccc(C(=O)c2c(C)oc3c2C(=O)C(=O)c2ccccc2-3)cc1 | 34* | 14* | -170 | 3 | / | -30 | 1 | -2
CCC(C)[C@H](NC(=O)OC(C)(C)C)C(=O)N[C@@H](Cc1ccccc1)C(=O)OC (stereo partly specified) | / | / | / | / | 6 | / | / | /
O=C1CCCC2=C1[C@@]1(O[C@H]3C=CC=CN23)C(=O)N(c2ccccc2)c2ccccc21 | / | / | / | / | -2 | / | / | /
CCOC(=O)CC[C@H](NC(=O)[C@@H]1CC=C[C@@H]2CCN(Cc3ccc(Cl)cc3)C(=O)[C@@H]21)C(=O)OCC | / | / | / | / | 2 | / | / | /
O=C(COc1ccc(/C=N/NC(=O)c2cc3ccccc3o2)cc1Cl)Nc1ccccc1 | 41* | 9 | -237 | 1 | / | -27 | 3 | -4
O=C(OCC(=O)N1CCCCC1)c1c[nH]c2ccccc12 | -4 | -1 | 16 | -5 | -14 | 2 | / | /
O=C(N1CCc2ccccc2C1)n1cc(C(O)(c2ccccc2)c2ccccc2)nn1 | / | / | / | / | -12 | / | / | /
SMILES | MOR-DOR ag | HTR5A ag ctr | MOR-DOR inv ag | HTR2A ag | sPLA2-III inh | HTR5A inv ag | MOR-DOR ag conf | HTR5A ag ctr2
Brc1ccc(NC2=Nc3ccccc3CC2)cc1 | 26* | 1 | -165 | 0 | 0 | 4 | 230* | 7
CCCCCCCCN1CCS(=O)(=O)N(Cc2ccc(OC)cc2)C(C(=O)OC)C1 (stereo unspecified) | / | / | / | / | -5 | / | / | /
O=C(NCCN1CCC(Cc2ccccc2)CC1)C1CCCN(S(=O)(=O)c2ccccc2[N+](=O)[O-])C1 (stereo unspecified) | / | / | / | / | -11 | / | / | /
O=C1C(O)=CC(=C(c2ccccc2)c2ccccc2)c2ccccc21 | 20* | -4 | -100 | -3 | -4 | 16 | -1 | -16
O=C(NCCc1cccc(Cl)c1)c1ccc(OC2CCN(Cc3ccccn3)CC2)cc1 | 65* | 4 | -324 | -7 | -14 | -14 | 0 | -1
OCC1(CCc2ccccc2)CCN(Cc2cccn2-c2cccnc2)CC1 | 144* | -12 | i | 0 | -10 | 3 | 384* | 2
COc1ccc(C(c2ccc(OC)cc2)N2CCN(C(=O)c3noc(C)c3[N+](=O)[O-])CC2)cc1 | / | / | / | / | -49 | / | / | /
CCOC(=O)C1(CC2CCCCO2)CCN(Cc2nc3ccccc3[nH]2)CC1 (stereo unspecified) | 29* | -4 | -148 | 2 | 4 | 10 | 27* | 3
C=CC(=O)NC1CCCCN(C)C1=O (stereo unspecified) | / | / | / | / | 10 | / | / | /
CN(C)C(CNC(=O)c1ccc(Cl)c(S(=O)(=O)N2CCCCCC2)c1)c1ccccc1 (stereo unspecified) | 36* | 4 | -187 | -11 | 7 | -13 | 1 | -3
CC(=O)N(Cc1c(C)nn(-c2ccccc2)c1Cl)c1ccc(Cl)cc1 | -2 | -3 | 9 | -2 | -2 | 17 | / | /
CCN(C(=O)C1CCN(c2ncccn2)CC1)c1ccccc1 | / | / | / | / | 1 | / | / | /
CCN(CC)CCCN(C(=O)c1cccs1)c1nc(-c2ccc(OC)cc2)cs1 | 51* | 3 | -266 | -9 | / | 21 | 1 | 27*
O=C(O)CNS(=O)(=O)c1ccc2c3c(cccc13)C(=O)N2 | -2 | 2 | 10 | -2 | -2 | -7 | / | /
CN(CCCOC(=O)c1cc2ccccc2o1)C1CN(Cc2cn(Cc3ccccc3C(F)(F)F)nn2)S(=O)(=O)C1 (stereo unspecified) | / | / | / | / | -3 | / | / | /
C#CCNC(=O)C[C@@H]1C[C@@](CCC(=O)OCC)(C(=O)OCC)C2=CCCCN2C1=O | / | / | / | / | 8 | / | / | /
